Screens: PubChem, National Center for Advancing Translational Sciences (NCATS)
A selection: hits, their analogues and other compounds. The true share with any hit is near 4.7%.
TRHR PAM = qHTS for Small Molecule Agonists and Allosteric Enhancers of Human TRH Receptor: Primary Screen for Enhancers. Thyrotropin-releasing hormone receptor (Homo sapiens), P34981. TRHR cells, fluo-8 calcium fluorescence, EC20 TRH enhancement. enhancement, % at 2 µM. actives 0.66% (n = 360,000). AID 493056, 2011; in the data active = enhancement above about 30%; also: 0% is about no effect
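Enhancer read-out: after compound pinning and an initial kinetic agonist-mode read, an EC20 of TRH (10 nM final) was injected and fluo-8 calcium signal (Ex 480/Em 530) followed at 1 s/cycle for 100 cycles in TRHR-expressing cells.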
TRHR agonist = qHTS for Small Molecule Agonists and Allosteric Enhancers of Human TRH Receptor: Primary Screen for Agonists | actives 0.18% (n = 360,000) | activation, % at 2 µM | AID 493084, 2011 | TRHR cells, calcium flux fluo-8, FDSS agonist mode; also: 0% is about no effect
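Steps: seed TRHR cells overnight; add fluo-8 no-wash Ca dye, RT 30 min–1.5 h; record 10 s baseline; pin-transfer compounds; monitor fluorescence 1 cycle/s for the agonist window. Calcium increases flag candidate agonists.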
D1 agonist = Allosteric Agonists of the Human D1 Dopamine Receptor: qHTS; HEK293 T-REx D1 cells, calcium flux, agonist mode; activation, % at 2 µM; actives 1% (n = 360,000); AID 504660, 2011; also: 0% is about no effect
Target sequence (P21728 whole entry, looked up): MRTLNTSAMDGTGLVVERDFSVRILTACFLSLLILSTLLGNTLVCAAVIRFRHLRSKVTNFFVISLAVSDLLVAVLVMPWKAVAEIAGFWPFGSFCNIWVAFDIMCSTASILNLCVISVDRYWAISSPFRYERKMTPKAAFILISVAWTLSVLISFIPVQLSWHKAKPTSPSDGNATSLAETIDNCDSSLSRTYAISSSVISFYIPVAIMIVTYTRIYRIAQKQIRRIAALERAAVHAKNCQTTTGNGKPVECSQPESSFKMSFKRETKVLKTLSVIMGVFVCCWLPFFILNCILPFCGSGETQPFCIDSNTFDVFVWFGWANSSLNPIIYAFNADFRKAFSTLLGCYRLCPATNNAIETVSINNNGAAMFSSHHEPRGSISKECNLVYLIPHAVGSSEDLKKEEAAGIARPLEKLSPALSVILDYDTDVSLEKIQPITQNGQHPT
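Agonism was scored from calcium flux recorded over 180 s (1 read/s) after pintool compound addition, following a 10-cycle baseline. Cells were inducible force-coupled HEK293 TREx D1, plated overnight at 30 C and loaded with no-wash calcium dye.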
D1 antag = Antagonist of Human D 1 Dopamine Receptor: qHTS. HEK293 TREx D1 cells, calcium flux, dopamine EC80; active compounds read low. activity change, negative = inhibition, % at 10 µM. actives 3.2% (n = 360,000). AID 504652, 2011; in the data active = activity change below about -30%; also: % is scaled to controls: 0 for no effect and ±100 for the full control effect
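Kinetic fluorescence of a calcium dye serves as the read-out. D1-expressing Hek293 Trex cells, induced overnight at 30 C, are exposed to compound for 180 s before an EC80 dopamine addition, then read 180 s further.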
D1 PAM = Potentiators of Human D1 Dopamine Receptor: qHTS; AID 504651, 2011; potentiation, % at 10 µM; D(1A) dopamine receptor (Homo sapiens), P21728; actives 0.036% (n = 360,000); HEK293 TREx D1 cells, calcium flux, dopamine EC20 potentiation; in the data active = potentiation above about 30%; also: 0% is about no effect
Starred values were filed as active, the others as inactive; nt = no result shown; ! = not confirmed by another sample. Rule as the data show it, unless noted: active = activation above about 30%; inactive = the rest.

SMILES | TRHR PAM | TRHR agonist | D1 agonist | D1 antag | D1 PAM
CN(CC1CCCN(CCc2cccc(C(F)(F)F)c2)C1)C(=O)c1ccco1 (stereo not given) | 23.9 | 2.6 | 3.5 | -39.8* | 10.7
COc1ccc(CCC(C)NC2C3CC4CC(C3)CC2C4)cc1 (stereo not given) | 6.2 | 1.0 | 10.3 | -71.2* | 0.0
Fc1cccc(Nc2c3c(nc4ccccc24)CCC3)c1 | -3.7 | -0.3 | 6.1 | -53.1* | -12.3
Cc1noc(/C=C/c2ccco2)c1S(=O)(=O)N1CCC(C(=O)NCc2ccco2)CC1 | -3.4 | -0.8 | 3.5 | -15.2 | -4.5
O=C(CSCc1c(F)cccc1F)Nc1ccccc1 | 0.0 | 0.1 | 0.8 | -74.0* | -12.5
Cc1cc(C)cc(NS(=O)(=O)c2ccc3c(c2)NC(=O)C(C)S3)c1 (stereo not given) | -1.3 | 0.0 | -1.5 | -0.5 | -3.6
O=C(COC(=O)CCC(=O)c1ccc(F)cc1)Nc1cccc(S(=O)(=O)N2CCOCC2)c1 | 32.6* | -0.2 | 7.2 | -0.5 | -0.3
Cn1c(C(=O)NCc2cccc(F)c2)cc2cc(S(=O)(=O)N3CCCCC3)ccc21 | 0.7 | 0.6 | 3.7 | -53.7* | -1.1
O=C(Nc1ccc(Cc2ccncc2)cc1)c1ccc(S(=O)(=O)N2CCOCC2)cc1 | 7.8 | 1.5 | 16.0 | -41.3* | -3.2
NS(=O)(=O)c1ccc(NC(=S)Nc2ccn(Cc3cccc4ccccc34)n2)cc1 | -21.8 | -0.4 | 0.9 | -52.5* | 1.5
Cc1ccc(-n2c(SCc3ccccc3C)nc3[nH]ncc3c2=O)cc1C | -24.5 | 0.0 | 0.7 | -78.2* | -7.8
CC(=O)Nc1ccnc(-c2cccnc2)n1 | 1.2 | 0.8 | 0.1 | -4.0 | 0.0
N#Cc1ccsc1NC(=O)c1cccc([N+](=O)[O-])c1 | -2.1 | 2.4 | 4.0 | 10.6 | 1.8
O=C(Oc1ccc(-c2nnco2)cc1)c1ccc(Br)o1 | -2.1 | -0.5 | 8.5 | 9.1 | -2.6
CCCC12CN3CC(CCC)(CN(C1)C3c1ccc(OCc3ccccc3)cc1)C2=O (stereo not given) | 3.3 | 1.0 | -0.5 | 0.7 | 3.4
O=C(NCc1ccccc1CN1CCCC1)C1CCN(S(=O)(=O)c2ccc(F)c(F)c2)CC1 | -8.8 | 0.6 | 0.7 | -16.7 | -10.0
Cc1noc(NS(=O)(=O)c2ccc(NC(=O)COc3ccccc3Br)cc2)c1C | 1.6 | -1.0 | -0.6 | 20.5 | 2.5
CC(C)(Oc1ccc(CCNC(=O)c2ccc(-c3ccccc3)o2)cc1)C(=O)O | -4.2 | 0.3 | 3.5 | -1.6 | -8.1
COc1ccc(NC(=O)COC(=O)c2ccc(-n3cnnn3)cc2)cc1Cl | 30.9* | 0.0 | 7.2 | -10.4 | -4.1
Cc1ccc(OCCn2nnc3sc4c(c3c2=O)CCC(C)C4)cc1 (stereo not given) | -2.0 | 2.6 | 3.0 | 3.0 | -0.9
Cc1cccc(OCCC(=O)Nc2ccc(F)c(F)c2)c1 | -5.1 | -0.7 | 9.1 | -37.5* | -5.8
CCCCCC(=O)N1CC2(CC(c3cccc(NC(=O)CC(c4ccccc4)c4ccccc4)c3)=NO2)C[C@@H]1C(N)=O (stereo not given in full) | -3.0 | 0.7 | 9.3 | -47.1* | -4.0
Cc1cc(NC(=O)c2cc(-c3ccc(Cl)c(Cl)c3)on2)n(-c2ccccc2)n1 | -13.1 | 1.5 | 1.2 | -7.8 | 0.5
COc1ccc(Oc2ccc(/C=N/NC(=O)c3cccnc3)cc2[N+](=O)[O-])cc1 | -26.2 | -1.1 | -2.9 | -42.7* | -8.0
COc1cc(CNn2c(C)n[nH]c2=S)cc(Cl)c1OCc1ccc(F)cc1 | 6.0 | -0.5 | 37.4* | -1.3 | -1.6
SMILES | TRHR PAM | TRHR agonist | D1 agonist | D1 antag | D1 PAM
COc1cc(Cl)c(NC(=O)CCc2nc3cccnc3n2-c2ccccc2)c(OC)c1 | -0.4 | -2.0 | 0.1 | -0.9 | -2.0
COc1ccc(OC(C)C(=O)Nc2cccc(OC)c2)cc1 (stereo not given) | -4.9 | -2.9 | 10.7 | -6.1 | -2.2
CCOc1ccc(CN2CCC(C(=O)Nc3cccc(-c4ccn[nH]4)c3)CC2)cc1Cl | 0.9 | 2.0 | 17.3 | -53.3* | -8.9
O=C(Cn1ncc(Cl)c(Cl)c1=O)Nc1ccc2c(c1)OCO2 | 2.0 | -0.1 | 0.0 | -50.0* | -8.9
CCOc1ccc(NC(=O)NC(C)c2c(-n3cccc3)sc3c2CCN(CC)C3)cc1 (stereo not given) | 31.3* | 9.8 | 43.0* | -7.1 | 1.6
CCN(C(=O)c1cnc(N2CCOCC2)c2ccccc12)c1cc(C)ccc1C | 10.6 | -0.3 | 2.0 | -42.6* | -1.6
CN(C)c1ccc(NC(=O)CSC2=Nc3ccccc3C3=NC(CCC(=O)NCc4cccs4)C(=O)N23)cc1 (stereo not given) | -2.5 | 0.0 | -0.5 | -2.1 | -1.6
CC(=O)Nc1ccc(NC(=O)CCc2nc3cccnc3n2Cc2cccs2)cc1 | 4.4 | -1.6 | 5.5 | -9.2 | 1.3
CCOc1ccc(-c2cc(C(F)(F)F)c(C#N)c(SCC(=O)Nc3ccccc3)n2)cc1 | 6.8 | 8.8 | 31.6* | -51.9* | -2.8
COc1ccccc1NC(=O)CSc1nnc(-c2ccc(C)cc2)o1 | -4.8 | 0.0 | 1.1 | -82.3* | -10.2
O=C(c1ccc(F)cc1)N1CCCC(c2nc(-c3ccncc3)no2)C1 (stereo not given) | -4.2 | 0.4 | 11.5 | 14.2 | -1.6
Cc1nn(C)c(C(=O)NC(=S)Nc2ccccc2O)c1Cl | -0.1 | -0.1 | 1.9 | -40.7* | -8.2
CCOC(=O)N1CCc2c(sc(NCc3cc(OC)c(OC)cc3OC)c2C(=O)Nc2ccc(OCC)cc2)C1 | -3.0 | -0.8 | -1.2 | -8.8 | -3.9
Clc1cccc2c3c([nH]c12)CCNC3 | -1.7 | 0.8 | 1.9 | -16.1 | -9.6
COc1ccc(CCC(=O)N2CCCc3ccccc32)cc1 | 11.7 | -0.4 | -2.1 | -37.0* | -1.9
COc1ccc(S(=O)(=O)N2CCCC(C(=O)O)C2)cc1 (stereo not given) | 0.7 | 0.2 | 0.1 | 2.1 | -1.8
CCNc1nc2c(c(=O)n(Cc3ccccc3)c(=O)n2C)n1Cc1ccccc1 | 39.3* | -0.1 | 1.7 | -3.5 | 0.5
CCc1ccc(C(=O)c2cn(CC(=O)Nc3ccc(OC)c(Cl)c3)c3nc(C)ccc3c2=O)cc1 | 11.9 | -0.7 | 2.9 | 12.5 | -4.1
COc1ccc(NC(=O)c2cnn(-c3ccc(C)cc3)c2-n2cccc2)cc1Cl | -1.6 | 0.8 | 4.5 | -31.0* | -4.5
CCOC(=O)C1CCN(C(=O)c2cc3cc(Br)ccc3oc2=O)CC1 | -3.7 | -0.2 | -0.7 | 33.5 | -3.8
CCCCCCSc1ccc(-c2nc3ccc(C)cn3c2NCc2ccccc2)cc1OC | 0.9 | 0.0 | 2.4 | 13.2 | -8.7
C/C(=N/NS(=O)(=O)c1cccc([N+](=O)[O-])c1)c1ccc2c(c1)OCO2 | -4.4 | 0.5 | 8.4 | -26.6 | 5.2
O=C(CSc1nc2ccccc2n1Cc1cccc(C(F)(F)F)c1)NCc1ccccc1 | 3.7 | 2.2 | 27.7 | -1.8 | -0.2
